# Screens (PubChem BioAssay)
# Hits are enriched below; roughly 6.1% of the tested compounds scored in any of these assays.
# TGFb SMAD3 inh: blocks TGF-b signaling; HepG2 CAGA-GFP TGF-b/SMAD3 reporter, GFP fluorescence, 18 h; TGF-beta stimulated, 500 pg/mL final; Potency, µM (highest dose often 46.1 µM), actives largely listed as inhibitors; 410,000 tested, 1.2% active; note: nearly all actives have a fitted effect of over 65% in size
#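 GFP signal (ex488/em500-530) from TGF-beta-stimulated HEPG2 CAGA-GFP cells, 500 pg/mL final, 18 h at 37 degrees C in DMEM plus 1% FBS, normalized to unstimulated and DMSO-stimulated controls.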
# ATXN2 expr inh: inhibitors of ATXN2 expression; HEK-293 ATXN2-luciferase reporter, luminescence, 24 h; 360,000 tested, 0.72% active; Potency, µM (doses to about 57 µM), hits mostly inhibitors; note: nearly all actives have a fitted effect of over 55% in size
#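 qHTS (up to 57 uM final) was run with 24 h compound exposure of reporter cells at 37 °C. Each well was multiplexed: SteadyGlo luminescence measured ATXN2-luciferase expression after a fluorogenic Gly-Phe-AFC viability readout (25 uM final).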
# HepG2 viability: counter-screen for TGF-b inhibitors: cytotoxicity in HepG2 cells | HepG2 CAGA-GFP viability, ATP luminescence, 18 h | Potency, µM (series often up to 46.1 µM), usual class: cytotoxic | 410,000 tested, 0.76% active
#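 CellTiter-Glo luminescence gave cytotoxicity after 18 hours at 37 degrees C. The cells were HepG2 CAGA-GFP in 1% FBS DMEM, stimulated with 500 pg/mL TGF-beta after compound addition. %Activity was normalised to no-cell wells (complete cell-killing) and DMSO (no toxicity), and curves were fitted and classified.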
# S2 tox: viability counter-screen for ATXN expression inhibitors; S2 cells (HEK-293 line with an ATXN2-luciferase reporter) viability, CellTiter-Fluor protease fluorescence, 24 h; Potency, µM (highest dose often 56.7 µM), actives largely listed as cytotoxic; 400,000 tested, 0.49% active; AID 651635; note: nearly all actives have a fitted effect of over 40% in size
# RORgamma inh: ROR gamma (mouse) transcription inhibition; Drosophila S2 Gal4-RORgamma UAS-luciferase reporter, 20 h; Potency, µM (doses to about 53.6 µM), actives largely listed as inhibitors; 310,000 tested, 5.4% active; AID 2551; note: nearly all actives have a fitted effect of over 60% in size
# Target sequence (P51450 whole entry, looked up, the tested form may be a part): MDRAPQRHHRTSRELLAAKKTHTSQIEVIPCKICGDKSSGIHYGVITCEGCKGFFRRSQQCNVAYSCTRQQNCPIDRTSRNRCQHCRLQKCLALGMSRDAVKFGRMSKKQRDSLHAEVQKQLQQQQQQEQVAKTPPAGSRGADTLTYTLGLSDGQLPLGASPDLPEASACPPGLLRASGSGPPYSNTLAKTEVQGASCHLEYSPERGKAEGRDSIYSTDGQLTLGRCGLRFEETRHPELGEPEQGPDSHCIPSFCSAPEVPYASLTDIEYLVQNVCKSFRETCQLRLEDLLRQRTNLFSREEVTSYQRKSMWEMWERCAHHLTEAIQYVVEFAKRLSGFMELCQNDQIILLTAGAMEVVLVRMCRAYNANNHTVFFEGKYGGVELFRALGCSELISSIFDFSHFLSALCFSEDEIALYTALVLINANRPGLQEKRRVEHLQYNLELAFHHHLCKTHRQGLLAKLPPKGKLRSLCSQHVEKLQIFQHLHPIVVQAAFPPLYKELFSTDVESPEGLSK
#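 ROR gamma transcriptional activity was tracked as Gal4-UAS luciferase output in stably transfected Drosophila Schneider cells, with compound added 1 hr before 700 uM copper sulfate induction and a 20 hr ambient-temperature incubation.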
# Gal4-VP16 FLuc: inhibits Gal4-VP16 luciferase reporter, ROR gamma counter-screen; AID 2546; 310,000 tested, 3.5% active; Potency, µM (doses to about 53.6 µM), hits mostly inhibitors; Drosophila S2 Gal4-VP16 UAS-luciferase, luminescence, 20 h;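 note: Gal4-VP16 expression switched on by copper sulfate through the metallothionein promoter; nearly all actives have a fitted effect of over 50% in size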
# Numbers stand for hits; . = inactive; ? = inconclusive; / = not tested or not shown; [ ] = remark or other dose. Calls come from the whole dose curve; as a rule, active = well fitted curve in the direction sought with a large enough effect; inconclusive = small, poorly fitted or top-dose-only effect, or another doubt; inactive = no such curve, though single readings can be large; an effect the other way counts as inactive or inconclusive.
SMILES,TGFb SMAD3 inh,ATXN2 expr inh,HepG2 viability,S2 tox,RORgamma inh,Gal4-VP16 FLuc
CC(C)(C)n1ncc2c(=O)n(Cc3ccc(-c4ccccc4C#N)cc3)cnc21,.,/,.,/,/,/
COc1ccccc1Cn1c(=S)[nH]c2ccc(F)cc2c1=O,.,.,.,.,15.8µM,11.2µM
CC(C)(C)c1cc(CCC(=O)N2CCC2)cc(C(C)(C)C)c1O,.,.,.,.,12.6µM,.
Cc1ccc2c(c1)-c1nc3ccccc3cc1C2=NC1CCCCC1,?,.,.,.,.,?
CCOc1ccc(CCNC(=O)CCCc2cc(-c3ccc(OCC)cc3)on2)cc1,.,.,.,.,/,/
Cc1ccccc1-n1c(-c2ccncc2)n[nH]c1=S,.,.,.,.,13µM,.
c1ccc(NCc2nc3ccccc3n2CCOc2ccccc2)cc1,.,.,.,.,13µM,?
Cc1cc2n(n1)SC(Nc1cccc3ccccc13)N2 (configuration not stated),.,.,.,.,2µM,4.47µM
Cc1ccc2cccc(NC(=O)c3ccc(Br)o3)c2n1,.,.,.,.,.,.
CCc1ccccc1N(C)C(=O)Nc1cn(CC(C)C)c(=O)c2ccccc12,.,.,.,.,/,/
Cc1ccc(C)c(S(=O)(=O)NCc2nc(N3CCCC3)c3cc(Cl)ccc3n2)c1,/,/,/,.,/,/
CN(Cc1ccccc1)C(=O)c1[nH]cnc1C(=O)N[C@@H](CCCCNC(=O)OC(C)(C)C)C(=O)OC(C)(C)C,.,.,.,?,7.1µM,?
COc1ccc(-n2c(SCC(=O)NCC3CCCO3)nc3c(c2=O)SCC3)cc1OC (configuration not stated),.,.,.,.,.,.
CC1CCCCN1CCn1c(=S)[nH]c2ncccc2c1=O (configuration not stated),.,.,.,.,.,.
O=c1oc2cc(OCc3c(F)cccc3Cl)ccc2cc1-c1ccccn1,.,.,.,.,.,.
O=C(OCc1nnc(-c2ccc(Cl)cc2)o1)c1ccc(O)cc1,.,.[11.3 µM],.,.,.,.
S=c1[nH]nc(-c2ccc(Br)cc2)n1Cc1ccccc1,.,.,.,.,2.2µM,5.6µM
COc1ccc(Cl)cc1NC(=S)NC1CCCC1,.,/,.,.,10µM,7.1µM
O=C(N/N=C/c1cn(-c2cccs2)nc1-c1ccccc1)c1ccc(O)cc1,.,.,.,.,?,18µM
Cc1cccc(NC(=O)Cn2c(SCC(=O)NCc3ccccc3)nc3ccccc32)c1C,.,.,.,.,/,/
COC(=O)C1CCN(Cc2ccc3c(c2)CN(C(=O)c2cc(C)oc2C)CCO3)CC1,/,/,/,.,/,/
CCCn1c(C2CCCN2c2nc(-c3cccc(Br)c3)cs2)nc2ccccc21 (configuration not stated),?,.,.,22.4µM,2.51µM,?
O=C(Nc1nnc(-c2ccccc2)o1)c1ccc(Cl)cc1,?,20µM,.,/,0.708µM,1.41µM
CCCCN(Cc1ccco1)C(=O)Cn1ncc2c(=O)oc3ccc(C)cc3c21,.,?,.,?,1.41µM,.
CN(C(=O)c1cnn(-c2ncc3c(n2)-c2ccccc2CCC3)c1C1CC1)C1CCOC1 (configuration not stated),/,/,/,.,/,/
SMILES,TGFb SMAD3 inh,ATXN2 expr inh,HepG2 viability,S2 tox,RORgamma inh,Gal4-VP16 FLuc
Cc1ccc(Nc2nc(N/N=C/c3c[nH]c4ccccc34)nc(N3CCOCC3)n2)cc1,?,.,.,.,11µM,?
COc1ccc(N=Nc2nc(-c3ccccc3)c(-c3ccccc3)[nH]2)cc1,?,.,.,?,2.2µM,2.8µM
CCn1cc(S(=O)(=O)c2ccc(C)cc2C)c(=O)c2cc(F)c(N3CCCCC3)cc21,?,/,.,/,/,/
COC(=O)/C=C\C(=O)OC,/,.,/,.,/,/
O=C1c2sc3nc4n(c(=O)c3c2CCC1Br)CCCCC4 (configuration not stated),.,.,.,?,10µM,20µM
COC(=O)N/N=C/c1cc(Cl)c(OCc2ccc(F)cc2)c(OC)c1,.,.,.,?,.,.
CCCNC(=O)c1cc(S(=O)(=O)N2CCc3ccccc32)cn1C,?,.,.,.,?,14.1µM
O=C(COc1ccc(Br)cc1CNCCc1ccccc1)NCc1ccccc1,?,?,12.6µM,?,.,.
CCCOc1ccc(-c2c(C(=O)N/N=C/c3ccccc3)nnn2-c2nonc2N)cc1,.,.,.,.,.,.
CC(=O)NC(C)c1nc2ccccc2n1CC(=O)NC(C)CCc1ccccc1 (configuration not stated),.,.[2.22 µM],.,.,12.6µM,.
CNC(=S)N/N=C/c1c(C)nn(-c2ccc(F)cc2)c1Cl,.,.,.,?,2.82µM,7.08µM
C=C1C2CC[C@@]3(C)C(c4ccoc4)OC(=O)C[C@@]13OC1CC(OC(C)=O)C(C)(C)C(CC(=O)OC)[C@@]12C (some centres not stated),/,/,/,/,2.8µM,.
COC(=O)c1ccccc1-c1cc(C)cc2c1OC(CNC(=O)c1cc(C)n(C)n1)C2 (configuration not stated),/,/,/,.,/,/
O=C(NC(=S)N1CCN(Cc2ccccc2)CC1)c1cccnc1,.,.,.,.,0.891µM,2.51µM
O=C(Cn1cnc2c(nnn2Cc2ccccc2F)c1=O)NCC1CCCO1 (configuration not stated),.,.,.,.,.,.
CCC1(CC)N=C(c2ccccc2)C(=S)N1,.,/,.,.,3.5µM,11µM
COc1cccc(C(=O)NC(=S)Nc2ccc(Cl)cc2C(=O)O)c1,.,.,.,.,10µM,7.08µM
COc1cc2c(c(OC)c1OC)-c1ccc(SC)c(=O)cc1C(NC(=O)c1ccccc1)CC2 (configuration not stated),?,.,.,?,/,/
S=c1[nH]nc(-c2ccc3ccccc3n2)n1-c1cc(Cl)cc(Cl)c1,.,.,.,?,0.79µM,2.2µM
Cc1ccc(OCC(=O)NCC(=O)OCc2cc(=O)n3nc(CC(C)C)sc3n2)cc1,.,.,.,.,/,/
COc1cc(/C=N/NC(=O)c2cccnc2)ccc1OCC(=O)Nc1c(C)cc(C)cc1C,.,.,.,.,.,.
C=C1CCN(C(CC(C)C)C(=O)NCc2ccc(Cl)cc2)S(=O)(=O)c2ccccc21 (configuration not stated),?,/,.,/,.,.
O=C(CNc1ccccc1)N/N=C/c1ccc([N+](=O)[O-])cc1,.,.,.,.,.,.
Cn1c(O)c(C2=c3ccccc3=NC2=O)[nH]c1=S,?,.,.,.,?,.
